# Compound activity as filed in PubChem.
# Rows were chosen to be rich in hits. Some 6.9% of all compounds tested hit in one or more screens of this group.
# KB-3-1 cytotox – KB-3-1 parental cell cytotoxicity. KB-3-1 viability, CellTiter-Glo ATP luminescence, 72 h. Potency, µM (highest dose often 46.1 µM), usual class: cytotoxic. 400,000 compounds, 1.4% hits. AID 1347075; note: potency is the fitted concentration of half-maximal effect; % is set by controls: 0 for no effect and ±100 for the full control effect; nearly all actives have a fitted effect of over 60% in size
#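 Here the drug-naive KB-3-1 line serves as comparator for MDR sub-line selectivity; cells received compound titrations, 72 h at 37 °C, then CellTiter-Glo readout.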
# SW480 rerep – induces DNA re-replication in SW480 colon adenocarcinoma cells; SW480 DNA re-replication, Hoechst DNA content imaging, 48 h; Potency, µM (highest dose often 46.1 µM), inactives show at the highest dose re-replication activation, actives largely listed as activators; 340,000 compounds, 1.8% hits; AID 624297; note: potency is the fitted concentration of half-maximal effect; % of control where 0% means no effect; nearly all actives have a fitted effect of over 55% in size
#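 Quantitative HTS format with DMSO vehicle controls; 48 hr drug incubation at 37 C, then 40 min Hoechst staining and scanning imager measurement at 405 nm excitation.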
# ASM inhibitor – human S-ASM enzyme inhibition; P17405; Potency, µM (top dose mostly 57.5 µM), for the others: at the top dose activity change, negative = inhibition, actives largely listed as inhibitors; placental ASM, HMU-PC fluorogenic substrate, 60 min; 340,000 compounds, 0.006% hits; note: potency is the fitted concentration of half-maximal effect
# Target sequence (P17405 47-631 limits assumed): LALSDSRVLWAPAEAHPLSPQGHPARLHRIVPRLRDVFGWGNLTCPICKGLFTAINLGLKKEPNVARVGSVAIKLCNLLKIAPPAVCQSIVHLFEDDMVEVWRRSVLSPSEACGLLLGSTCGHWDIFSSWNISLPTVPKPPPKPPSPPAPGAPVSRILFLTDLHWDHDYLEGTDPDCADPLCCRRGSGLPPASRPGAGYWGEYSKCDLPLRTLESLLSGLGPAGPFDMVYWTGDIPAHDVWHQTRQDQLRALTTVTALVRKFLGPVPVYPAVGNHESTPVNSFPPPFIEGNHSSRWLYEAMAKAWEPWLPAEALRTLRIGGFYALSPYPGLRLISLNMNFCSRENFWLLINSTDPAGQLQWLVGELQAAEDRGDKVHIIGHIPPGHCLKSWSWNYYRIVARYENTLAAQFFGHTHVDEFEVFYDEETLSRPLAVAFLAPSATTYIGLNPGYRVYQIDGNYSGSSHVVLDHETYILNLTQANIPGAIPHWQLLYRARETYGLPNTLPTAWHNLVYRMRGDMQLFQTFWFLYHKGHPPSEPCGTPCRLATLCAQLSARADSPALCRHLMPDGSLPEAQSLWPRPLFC
#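 Fluorogenic HMU-PC substrate (9 uM final) is turned over by placental ASM in 60 min at 37 C after a 10 min compound preincubation. Reaction ended by alkaline stop (pH 10), with fluorescence read at 386/447 nm.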
# KB-V1 MDR tox – kills drug-selected multidrug resistant KB-V1 cells; KB-V1 MDR cells viability, CellTiter-Glo, 72 h; AID 1347076; 400,000 compounds, 3.4% hits; Potency, µM (doses to about 46.1 µM), hits mostly cytotoxic; note: potency is the fitted concentration of half-maximal effect; % is set by controls: 0 for no effect and ±100 for the full control effect; nearly all actives have a fitted effect of over 60% in size
#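 Drug-selected KB-V1 cells, grown in DMEM lacking phenol red with 10% FBS, receive compound titrations; after three days at 37 degrees C, surviving cell ATP is quantified by CellTiter-Glo luminescence and responses normalized and curve-fitted.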
# Giardia killer – Giardia lamblia killing; Giardia lamblia trophozoite viability; activity change, % at 7.66 µM, hits read low; 340,000 compounds, 0.15% hits; in the data active = activity change below about -80%; inconclusive = between about -30% and that limit;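 note: parasites exposed to compound for two days anaerobically before the ATP read; % is set by controls: 0 for no effect and ±100 for the full control effect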
#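 Viability, read as ATP luminescence: trophozoites at 100 cells/well, compound added, 48 hrs anaerobic at 37 deg C, then 15-30 min room-temperature development before reading.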
# MCF10A rereplic – inducers of DNA re-replication in MCF 10A breast cells; MCF 10A DNA re-replication, Hoechst nuclear intensity, 48 h; Potency, µM (highest dose often 46.1 µM), for the others: at the top dose activity, positive = re-replication, most hits filed as activators; 350,000 compounds, 2.9% hits; note: potency is the fitted concentration of half-maximal effect; % of control where 0% means no effect; nearly all actives have a fitted effect of over 50% in size
# * hit, by the source's call; i = inactive; u = inconclusive; x = no result shown; ! = not confirmed by another sample; [ ] = remark or other dose. Unless noted, calls come from the whole dose curve; as a rule, active = well fitted curve in the direction sought with a large enough effect; inconclusive = small, poorly fitted or top-dose-only effect, or another doubt; inactive = no such curve, though single readings can be large; an effect the other way counts as inactive or inconclusive.
SMILES,KB-3-1 cytotox,SW480 rerep,ASM inhibitor,KB-V1 MDR tox,Giardia killer,MCF10A rereplic
Cc1cccc(N2CCN(C(=O)c3ccc4[nH]c(C)c(C)c4c3)CC2)c1C,26µM*,3.3µM*,-13%,2.3µM*,-12,2.3µM*
COc1ccc(OC)c(NC(=O)CSc2c3c(nc4ccccc24)CCCC3)c1,i,x,x,i,x,x
Oc1ccc(Cl)cc1C1C=C(c2ccc3c(c2)OCO3)NC(c2ccc(C(F)(F)F)cc2)N1 (centres undefined),u,x,x,i,17,x
CCOC(=O)N1CCN(C(=O)COC(=O)c2ccc(N(C)C)cc2)CC1,i,-4%,3%,21µM*,20,-3%
COc1ccc(C(C)=O)cc1COC(=O)Cc1n[nH]c(=O)c2ccccc12,i,-3%,-2%,13µM*,-3,6%
Cc1ccc2c(c1)c(=O)c1ccccc1n2CCCC(=O)Nc1ccc(C)c(F)c1,i,x,x,i,x,x
OC[C@H]1O[C@@H](c2nc(-c3cccc4ccccc34)no2)[C@H](O)[C@@H]1O,i,x,x,i,x,x
CCOc1cc(C(=S)N2CCC(O)CC2)ccc1OS(=O)(=O)c1ccc(Br)cc1,i,-1%,-1%,u,0,-2%
Cc1[nH]c(N=Nc2ccccc2)nc1N=Nc1ccccc1,18µM*,7.3µM*,-16%,u,-13,u
Nc1c(C(=O)NCc2ccco2)nnn1CC(=O)Nc1ccccc1,i,-4%,-1%,i,6,u
CC1=CC(C)(C)N(C(=O)CSc2nnc(C)s2)c2ccc(C)cc21,i,-1%,7%,u,2,1%
Cc1ccc(N(CC(=O)Nc2ccccc2-c2ccccc2)S(=O)(=O)c2ccccc2)c(C)c1,i,5%,0%,i,15,21µM*
CCCCC[C@H](O)/C=C/C1C(=O)C=C[C@H]1C/C=C\CCCC(=O)OC (some centres undefined),i,23%[9.22 µM],-6%,i,10,18µM*
Cc1cnccc1/C=C/c1ccc(N)cc1,i,x,x,i,x,x
CCOC(=O)C#CC(CCc1ccccc1)OS(N)(=O)=O (centres undefined),i,-2%,8%,i,-3,5.2µM*
Cc1ccccc1OCC(=O)Nc1nc(-c2ccncc2)cs1,i,-7%,0%,15µM*,13,7%
COc1ccc(C)cc1NC(=O)c1cnc2ccc(C)cn2c1=O,i,x,x,i,x,x
COc1cc(/C=C/C(=O)O)ccc1OS(=O)(=O)c1c(C)c(C)cc(C)c1C,i,-21%,8%,i,-6,9%
COc1ccc(-c2nnc(CSc3nc4ccccc4c(=O)n3CC(C)C)o2)cc1OC,i,3%,-22%,21µM*,16,-1%
CCc1nnc(NC(=O)CSc2nnc(-c3ccccc3O)n2-c2ccc(C)cc2C)s1,u,18µM*,-20%,18µM*,-5,9.2µM*
CCCn1cnc2cc(NCc3cccc(OC)c3)ccc21,i,0%,7%,u,-4,-6%
COc1cc2c(cc1OC)C(c1ccc(-c3ccc(Cl)c(Cl)c3)o1)=NCC2,16µM*!,18µM*,9%,u,-4,2.3µM*
COc1ccc(C(=O)Nc2cccc(OCc3cc(=O)n4c5c(sc4n3)CCCC5)c2)cc1,i,x,x,i,x,x
CC(C)NC(=O)N1[C@H](c2cccs2)[C@@H](C)C(=O)[C@@H](C)[C@@H]1c1cccs1,i,x,x,i,x,x
Cc1cccn2c(=O)c3cc(C(=O)NCCN4CCOCC4)c(=N)n(Cc4ccc(F)cc4)c3nc12,16µM*,u,117%,u,-7,2.3µM*
SMILES,KB-3-1 cytotox,SW480 rerep,ASM inhibitor,KB-V1 MDR tox,Giardia killer,MCF10A rereplic
CCCCOC(=O)Nc1nc(C)c(C(=O)OCC)s1,i,-7%,-2%,12µM*,-2,-8%
CCC(c1nnnn1CCc1ccccc1)N(Cc1ccco1)Cc1cc2cccc(C)c2[nH]c1=O (centres undefined),u,-1%,-6%,7.3µM*,-12,u
CC(=O)N1c2ccc(S(=O)(=O)N3CCCCCC3)cc2CC1C(=O)NCc1ccc(Cl)cc1 (centres undefined),i,x,x,i,x,x
CCOc1ccc(CNS(=O)(=O)c2c(C(=O)N3CCCCCC3)c(C)n(C)c2C)cc1OC,i,x,x,i,x,x
Cn1c(CCN2CCN(c3ccccc3)CC2)nc2cc(NC(=O)c3ccco3)ccc21,i,-9%,0%,i,12,11%
CC(=O)c1c(C)oc2c1cc(NS(=O)(=O)c1ccc(Cl)c(C)c1)c1ccccc12,i,x,x,i,x,x
COc1ccc(-c2csc(NC(=O)Cc3ccccc3)n2)cc1OC,i,-6%,-1%,i,6,-1%
Cc1c(C(=O)Nc2ccncc2)sc2nc(-c3ccccc3)cn12,i,0%,-7%,i,9,u
CCCCN(CC)Cc1ccc(CNS(=O)(=O)c2cc3c(cc2Cl)NC(=O)CO3)o1,i,x,x,i,x,x
C/C(=N\Nc1ccc(C(=O)O)cc1)c1ccc2c(c1)Nc1ccccc1S2,i,8.2µM*,19%,i,12,16µM*
CCOc1ccc(NC(=O)N(CCC(C)C)C2CCN(C(C)=O)CC2)cc1,i,-2%,3%,18µM*,-3,-11%
O=C(COc1ccc(F)cc1)NCCc1nc2ccccc2[nH]1,u,x,x,u,0,x
CCCC(=O)Nc1nn(CCC)c2nc3ccccc3cc12,i,4%,235%,u,-12,2%
COc1ccc(OC)c2[nH]c(=O)c(CCNC(=O)c3ccc(S(=O)(=O)N4CCCC4)cc3)cc12,i,0%,3%,18µM*,-2,u
CCn1c(SCC(=O)Nc2ccc3c(c2)oc2ccccc23)nnc1-c1ccc(N)cc1,u,u,-3%,18µM*,-5,u
CCOc1cc(C(=O)N2CCN(C/C=C/c3ccccc3)CC2)cc(OCC)c1OCC,i,-6%,1%,u,7,u
CCn1c(SCC(=O)Nc2ccc3c(c2)OCO3)nnc1-c1cnccn1,i,-11%,2%,21µM*,0,-1%
Cc1cc(O)c(C(=O)/C=C/c2ccccc2)c(=O)o1,u,-1%,0%,i,3,u
